According to PubChem BioAssay:
Results filed as inconclusive are left out. For some of these results: Measured potencies and affinities stand elsewhere. Active and inactive are the calls of the source. Unless noted, the rule behind the calls is not given here.

Tests used:
[1] = antimalarial activity against Dd2 strain (AID 2302;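 active = growth inhibition above 50% at the single 2 µM test dose, taken to imply half-maximal potency below 2 µM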;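 note: 0% = DMSO untreated growth and 100% = chloroquine plus artemisinin killed control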); conditions: P. falciparum Dd2 in RBCs, LDH growth readout, 72 h; at 2 µM; stronger effect = higher value
[2] = human hepatoma cell viability loss – ATP luminescence, cytotoxicity control for P. falciparum antimalarial project, primary screen (AID 2303;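 active = inhibition above 50%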;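 note: 0% = DMSO wells and 100% = digitonin-killed cells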); conditions: HepG2 viability, 24-48 h, at 10 µM, stronger effect = higher value
[3] = target: L-lactate dehydrogenase (Plasmodium falciparum (isolate CDC / Honduras)) (UniProt Q27743); assay: PfLDH activity inhibition – cell lysate, 3D7 strain, counter-screen for P. falciparum growth inhibition project (AID 2304);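 note: 0% = vehicle and 100% = reference inhibitor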; conditions: P. falciparum 3D7 crude extract, LDH APAD/NBT absorbance; at 2 µM; stronger effect = higher value
Chain of L-lactate dehydrogenase (Plasmodium falciparum (isolate CDC / Honduras)) (Q27743 whole entry, looked up): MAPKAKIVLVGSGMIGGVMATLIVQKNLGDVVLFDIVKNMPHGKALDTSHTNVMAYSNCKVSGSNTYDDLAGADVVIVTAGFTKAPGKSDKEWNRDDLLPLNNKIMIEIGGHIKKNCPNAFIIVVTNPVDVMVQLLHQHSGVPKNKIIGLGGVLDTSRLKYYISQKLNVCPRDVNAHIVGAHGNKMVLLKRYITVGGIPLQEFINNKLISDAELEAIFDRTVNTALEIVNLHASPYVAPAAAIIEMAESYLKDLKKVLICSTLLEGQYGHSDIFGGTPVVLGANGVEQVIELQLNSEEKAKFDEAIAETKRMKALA

[4] = inhibition of 3D7 malaria parasite growth – strain 3D7 (AID 2306);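 note: 0% = DMSO wells and 100% = chloroquine plus artemisinin control wells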; conditions: P. falciparum 3D7 erythrocytic growth, LDH absorbance, 72 h; at 2 µM; stronger effect = higher value
[5] = compounds altering circadian rhythm period length – cell-based, LOPAC library, luminescence reporter (AID 2774); conditions: circadian reporter cells, at 7 µM, actives lie on both sides;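 note: values are relative to mean of DMSO wells on each plate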
[6] = blockers of polyQ-driven CASP3 activation – cell-based (AID 1583); conditions: polyglutamine-induced caspase-3 activation, cell assay; stronger effect = higher value;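 tested at 10 µM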
[7] = yeast 75Q aggregation reduction – 75Q-TubU reporter (AID 1593); conditions: Yeast 75Q polyglutamine aggregation reporter
[8] = restoration of touch response, mutant HTT neurons – whole organism, C. elegans mechanosensory neurons, N-terminal huntingtin (AID 1599); conditions: C. elegans polyQ-huntingtin mechanosensory neurons, stronger effect = higher value
[9] = blockers of cytochrome c efflux from mitochondria – biochemical, purified mitochondria (AID 1603); conditions: stronger effect = lower value;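 note: mouse liver mitochondria challenged with calcium chloride; signal normalized to the plate average as 100%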
[10] = polyglutamine aggregate formation blockers (AID 1604); conditions: polyglutamine-induced protein aggregation inhibition assay; stronger effect = higher value; tested at 2.5 µM
[11] = glutamate transport activators, MN-1 cells, MN-1 cell line (AID 1612); conditions: MN-1 motor neuron cells, stronger effect = higher value;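 note: tested at 1 µM final; 0% = mean of DMSO vehicle wells on each plate; positive means more glutamate uptake than control and negative means less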
[12] = 75Q-TubH aggregate inhibition, S. cerevisiae, yeast (AID 1616); conditions: S. cerevisiae 75Q-TubH polyglutamine aggregation suppression; stronger effect = higher value
[13] = compounds altering viability of human ES cells (AID 493140); conditions: human embryonic stem cell survival screen; stronger effect = higher value;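 note: cells exposed to compounds for four days before counting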
[14] = target: ATP-dependent translocase ABCB1 (Homo sapiens) (UniProt P08183); assay: P-glycoprotein substrate transport blockade – cell-based (AID 377; in the data active = fluorescence slope change above about 50%); conditions: MDR1-expressing cells, fluorescent substrate accumulation slope; stronger effect = higher value; concentration not given here
Chain of ATP-dependent translocase ABCB1 (Homo sapiens) (P08183 whole entry, looked up): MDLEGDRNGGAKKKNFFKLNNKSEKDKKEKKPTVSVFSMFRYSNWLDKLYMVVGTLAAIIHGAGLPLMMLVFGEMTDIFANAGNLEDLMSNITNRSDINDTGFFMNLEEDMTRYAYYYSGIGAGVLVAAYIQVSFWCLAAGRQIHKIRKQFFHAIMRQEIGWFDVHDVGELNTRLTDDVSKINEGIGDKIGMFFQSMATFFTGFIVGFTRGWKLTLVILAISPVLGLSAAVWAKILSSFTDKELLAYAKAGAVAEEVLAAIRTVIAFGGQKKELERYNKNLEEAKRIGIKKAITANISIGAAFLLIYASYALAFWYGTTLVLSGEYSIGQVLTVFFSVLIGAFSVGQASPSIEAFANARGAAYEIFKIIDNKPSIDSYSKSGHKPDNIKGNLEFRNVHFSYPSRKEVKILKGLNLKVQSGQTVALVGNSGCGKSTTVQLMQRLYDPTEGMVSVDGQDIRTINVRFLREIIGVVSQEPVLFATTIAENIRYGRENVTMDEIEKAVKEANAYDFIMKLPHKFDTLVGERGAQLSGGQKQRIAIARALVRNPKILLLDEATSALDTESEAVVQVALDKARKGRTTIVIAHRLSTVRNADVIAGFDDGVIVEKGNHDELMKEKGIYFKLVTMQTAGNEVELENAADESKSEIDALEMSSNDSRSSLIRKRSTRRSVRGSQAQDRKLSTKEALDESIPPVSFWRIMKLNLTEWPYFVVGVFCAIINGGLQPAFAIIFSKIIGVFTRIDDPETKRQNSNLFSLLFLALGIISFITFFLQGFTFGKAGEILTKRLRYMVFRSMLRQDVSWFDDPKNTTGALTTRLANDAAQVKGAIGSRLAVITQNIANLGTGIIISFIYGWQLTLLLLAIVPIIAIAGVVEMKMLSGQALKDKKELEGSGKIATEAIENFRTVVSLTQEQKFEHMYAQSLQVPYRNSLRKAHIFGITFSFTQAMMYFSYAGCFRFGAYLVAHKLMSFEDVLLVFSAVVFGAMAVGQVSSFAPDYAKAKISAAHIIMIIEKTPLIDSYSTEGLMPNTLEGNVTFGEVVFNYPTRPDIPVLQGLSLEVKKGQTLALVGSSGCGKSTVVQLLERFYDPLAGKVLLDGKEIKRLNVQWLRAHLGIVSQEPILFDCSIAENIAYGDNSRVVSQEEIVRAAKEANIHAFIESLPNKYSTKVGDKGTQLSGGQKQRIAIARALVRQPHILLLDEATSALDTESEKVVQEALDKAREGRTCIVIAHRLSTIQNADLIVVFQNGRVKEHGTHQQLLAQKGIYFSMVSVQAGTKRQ

## Cc1nc(N)nc(N)c1-c1ccc(Cl)c(Cl)c1
[1]
  growth inhibition: -1% (inactive)
[2]
  inhibition: 66% (active)
[3]
  inhibition: 3% (inactive)
[4]
  growth inhibition: 95% (active)

## CN(C)CC[C@@H](c1ccc(Cl)cc1)c1ccccn1
[5]
  period change: -0.255 h (inactive)

## Brc1c(NC2=NCCN2)ccc2nccnc12
[5]
  period change: -0.1 h (inactive)

## CCN(CC)C(C)CN1c2ccccc2Sc2ccccc21 (stereo unspecified)
[6]
  inhibition: -20.5%
[7]
  score: 1.11
[8]
  rescue above control: -4.48
[9]
  cytochrome c release ratio: 0.98
[10]
  inhibition of aggregation: 54.5%
[11]
  glutamate uptake change: 47.6%
[12]
  aggregation suppression score: 1.19
[13]
  survival: 4.08 (inactive)

## NC(=O)OCC(COC(N)=O)c1ccccc1
[5]
  period change: -0.105 h (inactive)

## CCN(CC)Cc1cc(Nc2ccnc3cc(Cl)ccc23)ccc1O
[14]
  fluorescence slope change: 54.8% (active)
[1]
  growth inhibition: 99% (active)
[2]
  inhibition: -2% (inactive)
[3]
  inhibition: 3% (inactive)
[4]
  growth inhibition: 102% (active)
[13]
  survival: 6.17 (inactive)

## COc1ccccc1OCC(O)CN1CCN(CC(=O)Nc2c(C)cccc2C)CC1 (stereo unspecified)
[5]
  period change: 0 h (inactive)

## Cc1cc(O)cc(C)c1Cl
[6]
  inhibition: 0.93%
[7]
  score: 0.53
[9]
  cytochrome c release ratio: 5.53
[10]
  inhibition of aggregation: 81.6%
[11]
  glutamate uptake change: -5.88%
[12]
  aggregation suppression score: 0.248

## C[C@@](Cc1ccc(O)c(O)c1)(NN)C(=O)O
[5]
  period change: 0.03 h (inactive)

## CNC[C@H](O)c1ccc(O)c(O)c1
[5]
  period change: 0.025 h (inactive)

## Nc1nnc(-c2cccc(Cl)c2Cl)c(N)n1
[5]
  period change: -0.15 h (inactive)

## COC(=O)Nc1nc2ccc(C(=O)c3cccs3)cc2[nH]1
[14]
  fluorescence slope change: 103% (active)
[5]
  period change: -0.58 h (inactive)
[13]
  survival: 1.17 (inactive)

## CN(C)CC[C@@H](c1ccc(Br)cc1)c1ccccn1
[5]
  period change: -0.05 h (inactive)

## CC(C(=O)O)c1ccc(CC2CCCC2=O)cc1 (stereo unspecified)
[5]
  period change: -0.055 h (inactive)

## C[C@]12C=CC(=O)C=C1CC[C@H]1[C@@H]3C[C@@H](O)[C@](O)(C(=O)CO)[C@@]3(C)C[C@H](O)[C@@]12F
[14]
  fluorescence slope change: 27% (inactive)
[5]
  period change: -0.51 h (inactive)
[13]
  survival: 13.9 (inactive)

## CCCCCN(CCCCC)C(=O)C(CCC(=O)O)NC(=O)c1ccc(Cl)c(Cl)c1 (stereo unspecified)
[5]
  period change: 0.13 h (inactive)
[13]
  survival: 1.92 (inactive)

## CC(=O)O[C@]1(C(C)=O)CC[C@H]2[C@@H]3C=C(Cl)C4=CC(=O)[C@@H]5C[C@@H]5[C@]4(C)[C@H]3CC[C@@]21C
[5]
  period change: 0.03 h (inactive)

## Cc1ccc(C(=O)Nc2ccc(S(=O)(=O)O)c3cc(S(=O)(=O)O)cc(S(=O)(=O)O)c23)cc1NC(=O)c1cccc(NC(=O)Nc2cccc(C(=O)Nc3cc(C(=O)Nc4ccc(S(=O)(=O)O)c5cc(S(=O)(=O)O)cc(S(=O)(=O)O)c45)ccc3C)c2)c1
[5]
  period change: 0.03 h (inactive)

## NC(N)=NC(=O)Cc1c(Cl)cccc1Cl
[14]
  fluorescence slope change: 82% (active)
[5]
  period change: 0.09 h (inactive)
[13]
  survival: 7.33 (inactive)

## CCOC(=O)C1=C(C)NC(C)=C(C(=O)OC)C1c1cccc(Cl)c1Cl (stereo unspecified)
[14]
  fluorescence slope change: 28.6% (inactive)
[5]
  period change: -0.06 h (inactive)
[13]
  survival: 15.7 (inactive)

## CCOC(=O)C1=C[C@]2(CC)CCCN3CCc4c(n1c1ccccc41)[C@@H]32
[14]
  fluorescence slope change: 107% (active)
[5]
  period change: 0 h (inactive)
[13]
  survival: 5.33 (inactive)

## COc1cc2nc(N3CCN(C(=O)C4COc5ccccc5O4)CC3)nc(N)c2cc1OC (stereo unspecified)
[14]
  fluorescence slope change: 75.1% (active)
[5]
  period change: 0.11 h (inactive)
[13]
  survival: 4.33 (inactive)

## CO[C@@]1(NC(=O)CSCC#N)C(=O)N2C(C(=O)O)=C(CSc3nnnn3C)CS[C@@H]21
[14]
  fluorescence slope change: 20.3% (inactive)
[5]
  period change: -0.07 h (inactive)
[13]
  survival: 4.83 (inactive)

## Cc1cnc(NC(=O)C2=C(O)c3ccccc3S(=O)(=O)N2C)s1
[5]
  period change: -0.06 h (inactive)

## CC(C)NCC(O)COc1ccc(CCOCC2CC2)cc1 (stereo unspecified)
[14]
  fluorescence slope change: 1% (inactive)
[5]
  period change: 0.03 h (inactive)
[13]
  survival: 8.33 (inactive)

## O=C1N(c2ccccc2)c2ccccc2C1(Cc1ccncc1)Cc1ccncc1
[5]
  period change: 0.25 h (inactive)

## COc1cc(C(=O)OCCCN2CCCN(CCCOC(=O)c3cc(OC)c(OC)c(OC)c3)CC2)cc(OC)c1OC
[14]
  fluorescence slope change: 100% (active)
[5]
  period change: -0.025 h (inactive)
[13]
  survival: 9.25 (inactive)

## C=CC(N)CCC(=O)O (stereo unspecified)
[14]
  fluorescence slope change: 52.2% (active)
[5]
  period change: 0.105 h (inactive)
[13]
  survival: 14.4 (inactive)

## CN1C(C)(C)CCCC1(C)C
[14]
  fluorescence slope change: 17% (inactive)
[5]
  period change: -0.07 h (inactive)
[13]
  survival: 3.5 (inactive)

## CC(=O)OC(C)C[N+](C)(C)C (stereo unspecified)
[14]
  fluorescence slope change: -0.2% (inactive)
[5]
  period change: -0.04 h (inactive)
[13]
  survival: 1.33 (inactive)

## CNCC(O)c1ccc(O)c(O)c1 (stereo unspecified)
[5]
  period change: -0.055 h (inactive)

## Nc1nc2c(ncn2COC(CO)CO)c(=O)[nH]1
[5]
  period change: -0.27 h (inactive)
[13]
  survival: 3.83 (inactive)

## NCCS
[5]
  period change: 0.02 h (inactive)

## NC(N)=N/N=C/c1c(Cl)cccc1Cl
[14]
  fluorescence slope change: 70.4% (active)
[5]
  period change: 0.195 h (inactive)
[13]
  survival: 17.8 (inactive)

## C[C@](N)(Cc1ccc(O)cc1)C(=O)O
[5]
  period change: -0.34 h (inactive)

## CN1CCN(C2=Nc3ccccc3Oc3ccc(Cl)cc32)CC1
[14]
  fluorescence slope change: 163% (active)
[5]
  period change: -0.045 h (inactive)
[13]
  survival: 12 (inactive)

## CC(=O)[C@]1(O)Cc2c(O)c3c(c(O)c2[C@@H](O[C@H]2C[C@H](N)[C@H](O)[C@H](C)O2)C1)C(=O)c1ccccc1C3=O
[5]
  period change: -1.6 h (inactive)

## CN1CCC(=C2c3ccccc3C=Cc3ccccc32)CC1
[14]
  fluorescence slope change: 178% (active)
[5]
  period change: 0.015 h (inactive)
[13]
  survival: 13.7 (inactive)

## Cc1scc2c1N(C(=O)CN1CCN(C)CC1)c1ccccc1NC2=O
[14]
  fluorescence slope change: 65.1% (active)
[5]
  period change: 0.165 h (inactive)
[13]
  survival: 11.3 (inactive)

## COCCCC/C(=N\OCCN)c1ccc(C(F)(F)F)cc1
[5]
  period change: -0.015 h (inactive)
[13]
  survival: 6.67 (inactive)

## COC(=O)[C@@H]1[C@H]2C[C@H]3c4[nH]c5ccccc5c4CCN3C[C@@H]2CC[C@@H]1O
[14]
  fluorescence slope change: 52.6% (active)
[5]
  period change: 0.095 h (inactive)
[13]
  survival: 8.25 (inactive)

## Cc1nc2n(c(=O)c1CCN1CCC(c3noc4cc(F)ccc34)CC1)CCCC2
[5]
  period change: 0.015 h (inactive)
[13]
  survival: 5 (inactive)

## O=c1c(-c2ccc(O)cc2)coc2cc(O)cc(O)c12
[5]
  period change: 0 h (inactive)

## COc1ccc(C2CNC(=O)C2)cc1OC1CCCC1 (stereo unspecified)
[5]
  period change: -0.065 h (inactive)
[13]
  survival: 3.92 (inactive)

## OCc1cc(C(O)CNCCCCCCOCCCCc2ccccc2)ccc1O (stereo unspecified)
[5]
  period change: -0.06 h (inactive)

## Nc1ccn([C@H]2CC[C@@H](CO)O2)c(=O)n1
[5]
  period change: -0.095 h (inactive)
[13]
  survival: 9 (inactive)

## CCOC(=O)c1ncn2c1CN(C)C(=O)c1cc(F)ccc1-2
[5]
  period change: -0.15 h (inactive)

## O=C(c1ccc(F)cc1)C1CCN(CCn2c(=O)[nH]c3ccccc3c2=O)CC1
[14]
  fluorescence slope change: -1% (inactive)
[5]
  period change: 0 h (inactive)
[13]
  survival: 12.7 (inactive)

## Oc1cc(O)c2c(c1)O[C@H](c1ccc(O)c(O)c1)[C@H](O)C2
[14]
  fluorescence slope change: -0.6% (inactive)

## C[C@]12C[C@H](O)[C@H]3[C@@H](CCC4=CC(=O)CC[C@@]43C)[C@@H]1CC[C@@H]2C(=O)CO
[5]
  period change: -0.34 h (inactive)
[13]
  survival: 6.08 (inactive)

## c1cnc(N2CCN(Cc3ccc4c(c3)OCO4)CC2)nc1
[5]
  period change: -0.05 h (inactive)
[13]
  survival: 3.67 (inactive)

## CC[C@]12CCCN3CCc4c(n(c5ccccc45)[C@@](O)(C(=O)OC)C1)[C@@H]32
[14]
  fluorescence slope change: 8.1% (inactive)
[13]
  survival: 10.1 (inactive)

## Cc1ccc(S(=O)(=O)NC(=O)NN2CC3CCCC3C2)cc1 (stereo unspecified)
[14]
  fluorescence slope change: 10.5% (inactive)
[13]
  survival: 5.67 (inactive)

## CC1CC(OC(=O)C(O)c2ccccc2)CC(C)(C)N1C (stereo unspecified)
[14]
  fluorescence slope change: 23.1% (inactive)
[13]
  survival: 2.33 (inactive)

## CCOC(=O)OC(C)OC(=O)[C@@H]1N2C(=O)[C@@H](NC(=O)[C@H](N)c3ccccc3)[C@H]2SC1(C)C (stereo partly specified)
[14]
  fluorescence slope change: 97.9% (active)
[13]
  survival: 16.9 (inactive)

## CCN(CCCc1ccccc1)CCCc1ccccc1
[14]
  fluorescence slope change: 72.6% (active)
[13]
  survival: 6.17 (inactive)

## CCCCNc1c(C(=O)OCC)c(C)nc2c1cnn2CC
[5]
  period change: 0.105 h (inactive)
[13]
  survival: 17.3 (inactive)

## Cc1[nH]c(=O)c(C#N)cc1-c1ccncc1
[5]
  period change: -0.005 h (inactive)
[13]
  survival: 9.17 (inactive)

## N#Cc1ccc(C(c2ccc(C#N)cc2)n2cncn2)cc1
[13]
  survival: 1.25 (inactive)

## Cc1cc2c(C(C)C)c(O)c(O)c(C=O)c2c(O)c1-c1c(C)cc2c(C(C)C)c(O)c(O)c(C=O)c2c1O
[14]
  fluorescence slope change: 93.5% (active)
[13]
  survival: 5.5 (inactive)

## COc1cc(OC)c(C(=O)CCCN2CCCC2)c(OC)c1
[14]
  fluorescence slope change: 82.5% (active)
[13]
  survival: 9.58 (inactive)

## O=C(CCNNC(=O)c1ccncc1)NCc1ccccc1
[5]
  period change: -0.045 h (inactive)
[13]
  survival: 17.5 (inactive)
